Measurements as given in article PMC5540273 (PLoS ONE, 2017).

Tests used:
Conditions in all cases: concentration: 1 μM, replicates: in singlicate; n = 1
[1] = test system: BMPR1A
[2] = test system: BMPR1B
[3] = test system: BMPR2
[4] = test system: BMX
[5] = test system: BRAF
[6] = test system: T1, BRK
T1 construct: gene PTK6

[7] = test system: BRSK1
[8] = test system: BRSK2
[9] = test system: BTK
[10] = test system: BUB1
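Further: KINOMEscan kinase panel screen.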

SMILES	%Inh [1] [%]	%Inh [2] [%]	%Inh [3] [%]	%Inh [4] [%]	%Inh [5] [%]	%Inh [6] [%]	%Inh [7] [%]	%Inh [8] [%]	%Inh [9] [%]	%Inh [10] [%]
Cc1ccc(-c2cc(-c3c[nH]nc3-c3ccccn3)ccn2)cc1 [GW684088]	0	18	0	36	0	3	0	0	51	40
Fc1cc(Cl)ccc1Nc1ccnc2cc(I)ccc12 [GW551191]	0	0	8	0	12	19	2	0	0	54
Cl.O=C(Nc1cccc(-c2nn3ncccc3c2-c2ccnc(Nc3cccnc3)n2)c1)c1c(F)cccc1F [GSK312879]	0	0	0	24	91.6	21	8	0	0	7
O=C1NC(=O)C(N2CCc3ccccc32)=C1c1ccccc1Cl [SB-373598]	0	8	100	29	1	24	12	9	0	16
Fc1cccc(COc2nnc(-c3ccc4c(c3)CCO4)o2)c1	0	6	18	0	0	0	0	6	17	20
O=C(Nc1n[nH]c2nc(-c3nccs3)c(Br)cc12)C1CCCC1 [SB-742609]	0	0	13	0	12	26	93	85	0	37
O=C(Nc1ccccc1)Nc1cccc(Oc2ccc3nccn3n2)c1	0	0	0	0	24	0	0	0	0	0
Clc1cc(Cl)cc(Nc2ccnc(Nc3cc(Cl)cc(Cl)c3)n2)c1 [GSK175726]	0	0	5	26	0	21	0	0	0	10
Cc1cccc(-c2cc(Nc3ccncc3)c3ccccc3n2)n1 [GSK223675]	0	0	0	1	0	0	0	0	0	0
Cc1cccc(-c2nc(Nc3ccc4[nH]ncc4c3)c3ccccc3n2)n1 [GW857175]	60	34	18	15	16	2	0	0	10	65
Cc1csc(-c2nc(Nc3ccncc3)c3ccccc3n2)n1 [GW869640]	6	42	36	14	10	8	0	15	0	72
CN1C(=O)C(Nc2ccc(Cl)c(C(=O)O)c2)=C(c2ccc(Cl)cc2)C1=O [SB-404290]	4	0	25	0	0	0	0	0	0	0
COc1cc2ncnc(Nc3ccc4nc(-c5ccccc5)[nH]c4c3)c2cc1OC.Cl [GW282450]	0	0	0	10	0	0	0	0	0	6
COc1ccccc1CNC(=O)c1cc(C(=O)c2ccccc2C)c[nH]1 [GSK364507]	4	0	7	8	0	12	0	95.2	0	33
CC1=C(C(=O)Nc2cc3cn[nH]c3cc2F)C(c2ccc(C(F)(F)F)cc2)CC(=O)N1 (stereo not drawn) [GSK429286]	0	0	6	4	7	20	5	0	0	18
COc1ccc(Nc2nccc(-c3cccc(NC(=O)c4cc5cc(F)ccc5[nH]4)c3)n2)cc1 [GSK1229782]	10	0	15	16	0	22	4	12	31	64
COc1cc2ncn(-c3cc(OCC4CCCO4)c(C(N)=O)s3)c2cc1OC (stereo not drawn) [GSK204607]	0	0	24	19	0	18	15	7	0	32
Cc1ccccc1-n1cnc2c(N)ncnc21 [SKF-97510]	0	0	0	12	0	5	0	0	0	0
